Source: PubChem BioAssay
Activity calls are given as the source filed them. How the calls were made is not given here.

Target: Pantothenate synthetase (Mycobacterium tuberculosis (strain ATCC 25618 / H37Rv)) (UniProt P9WIL5)
Assay: Recombinant Mtb pantothenate synthetase (PanC) inhibitors, coupled enzyme, confirmatory (AID 375);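 further: 0% = full reaction with vehicle and 100% = no enzyme background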
Conditions: coupled enzyme assay; at 10 µM, stronger effect = higher value

Pantothenate synthetase (Mycobacterium tuberculosis (strain ATCC 25618 / H37Rv)), sequence (P9WIL5 whole entry, looked up): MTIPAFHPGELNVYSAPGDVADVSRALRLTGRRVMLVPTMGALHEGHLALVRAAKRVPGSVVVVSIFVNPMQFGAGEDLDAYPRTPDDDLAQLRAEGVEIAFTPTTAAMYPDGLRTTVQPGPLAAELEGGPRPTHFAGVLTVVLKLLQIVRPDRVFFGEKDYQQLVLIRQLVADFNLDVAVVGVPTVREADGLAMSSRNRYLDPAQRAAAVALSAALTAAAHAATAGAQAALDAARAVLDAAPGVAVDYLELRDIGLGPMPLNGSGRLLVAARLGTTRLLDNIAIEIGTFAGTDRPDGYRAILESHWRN

| Compound | inhibition |
| --- | --- |
| O=C(Nc1ccc(OC(=O)c2ccco2)cc1)c1ccco1 | 7% (inactive) |
| O=C(COC(=O)C1(c2ccccc2F)CCCC1)NC1CCS(=O)(=O)C1 (centres undefined) | 3% (inactive) |
| CCOC(=O)C1=C(C)N(C)C(=O)NC1c1ccccc1OC (centres undefined) | 0% (inactive) |
| COc1ccc(-c2cc3ccc(OCc4nn[nH]n4)cc3oc2=O)cc1 | 7% (inactive) |
| O=C(COc1ccc(F)cc1)Nc1ccc(-n2cnnn2)cc1 | 0% (inactive) |
| CN(C)CCN(Cc1ccccc1)c1ccccn1 | 5% (inactive) |
| O=C(Nc1cccnc1)Nc1ccc2c(c1)OCO2 | 0% (inactive) |
| CC(=Nc1cccc(O)c1)c1sc2ccccc2c1O | 0% (inactive) |
| Cn1c(=O)n(CC(=O)OCc2ccccc2)c(=O)c2c1nc1n2CCCN1C1CCCCC1 | 0% (inactive) |
| CC(C)NC(=O)c1ccccc1NC(=O)c1ccccc1N(C)S(C)(=O)=O | 4% (inactive) |
| O=c1c(CN2CCN(Cc3ccccc3)CC2)coc2ccc(Cl)cc12 | 0% (inactive) |
| COc1ccc(S(=O)(=O)N2Cc3ccccc3CC2C(=O)Nc2ccc(O)cc2)cc1OC (centres undefined) | 10% (inactive) |
| CC1=C(C(=O)NCc2ccccn2)C2(CCC(C)CC2)OC1=O (centres undefined) | 0% (inactive) |
| COc1cc(OC)cc(C(=O)N2CCN(C(=O)c3ccc(OC)c(OC)c3)CC2)c1 | 1% (inactive) |
| CCN(CC)c1ccc(NC(=O)c2nc3nc(C)cc(C(F)F)n3n2)cc1 | 0% (inactive) |
| CC(C)CCNC(=O)C(c1ccco1)N(CC1CCCO1)C(=O)Cn1nnc2ccccc21 (centres undefined) | 0% (inactive) |
| Cn1nc(C(=O)N2CCOCC2)c2ccccc2c1=O | 0% (inactive) |
| Cc1cc(C)cc(N2CCCn3c2nc2c3c(=O)n(CCN3CCOCC3)c(=O)n2C)c1 | 7% (inactive) |
| COCCNC(=O)C(C)OC(=O)c1nsc(Cl)c1Cl (centres undefined) | 0% (inactive) |
| COC(=O)c1cc2ccsc2n1Cc1nc(-c2ccc(OC)cc2)oc1C | 9% (inactive) |
| CCCCNC(=O)c1c(C)cc(=O)oc1C | 9% (inactive) |
| COc1cccc(-c2cc(C(=O)N3CCCCCC3)no2)c1 | 1% (inactive) |
| CCN(CC)CCN1C(=O)C(=O)/C(=C(/O)c2c(C)[nH]c(C(=O)OC)c2C)C1c1ccco1 (centres undefined) | 0% (inactive) |
| Cc1cc(NCCCn2ccnc2)n2c(nc3ccccc32)c1C#N | 0% (inactive) |
